In the library only some 7.9% were active in any assay of this set; here they are far more common.
HCV inhibitor: inhibitors of hepatitis C virus infection | Huh7.5.1 HCVcc-Cre infection, luciferase reporter, 44 h | AID 651820 | Potency, µM (series often up to 41.8 µM), without a hit: at the top dose activity change, negative = inhibition, hits mostly inhibitors | 340,000 compounds, 3.4% hits; active = well fitted inhibition curve with a large enough effect; inconclusive = small, poorly fitted or top-dose-only effect, or another doubt; inactive = no such curve, though single readings can be large or run the other way; note: potency is the fitted concentration of half-maximal effect
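Seed cells (1,000/well) for 4 h; treat with compound and infect with HCVcc-Cre, moi about 0.5. Incubate 44 h, then detect luciferase activity.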
FMDV antiviral: blocks foot and mouth disease virus; FMDV antiviral cell-based qHTS; Potency, µM (titrated, usually from 57.9 µM), for inactives: at the highest dose activity change, negative = inhibition, most hits filed as inhibitors; 410,000 compounds, 1.2% hits; calls by dose curve; tested in HEK293T cells; note: read-out not given here; potency is the fitted concentration of half-maximal effect; nearly all actives have a fitted effect of over 45% in size
HCMV inh: inhibitors of human cytomegalovirus. HFF cells, HCMV-luciferase reporter, 72 h; hits give low values. 410,000 compounds, 4.5% hits. activity change, negative = inhibition, % at 57.5 µM; in the data active = activity change below about -60%; inconclusive = no clear call, values can overlap the other calls; inactive = above about -39%
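Compounds were evaluated in HFFs infected with an HCMV luciferase reporter virus (MOI 1 PFU/cell). Luciferase in lysates collected 72 h post infection served as the replication measure.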
MARV entry inh: Marburg virus entry inhibition. Marburg virus pseudotyped entry inhibition, cell reporter. Potency, µM (titrated, usually from 37.8 µM), for inactives: at the highest dose activity change, negative = inhibition, most hits filed as inhibitors. 300,000 compounds, 1.8% hits; calls by dose curve; tested in HEK293 cells; note: potency is the fitted concentration of half-maximal effect
Lassa entry inh: inhibitors of Lassa virus binding or cell entry; Lassa virus pseudotype entry inhibition, cell reporter; Potency, µM (series often up to 37.9 µM), inactives show at the highest dose activity change, negative = inhibition, actives largely listed as inhibitors; 300,000 compounds, 1.2% hits; calls by dose curve; tested in HEK293 cells; note: potency is the fitted concentration of half-maximal effect; nearly all actives have a fitted effect of over 50% in size
The depositor's hits bear a star; ? = inconclusive; / = not tested or not shown; ! = repeats disagree; [ ] = another dose, or the depositor's remark. % is set by controls: 0 for no effect and ±100 for the full control effect.

SMILES	HCV inhibitor	FMDV antiviral	HCMV inh	MARV entry inh	Lassa entry inh
Cn1cccc1C(=O)OCc1ccc(F)cc1	13.5%	24.5%	-74.9*	-0.2%	5.0%
Cc1cccc(-c2nc3ccccc3n2Cc2ccccc2)c1	/	-29.3%	-18.6	-28.4%[46.1 µM]	?
COC(=O)CC1=C(C(=O)OC)C(c2cccs2)C(C#N)=C(N)O1 (stereo not given)	22.2%	0.0%	-100.7*	3.4%[46.1 µM]	-2.8%
C#C[C@]1(O)CC[C@H]2[C@@H]3CCc4cc(OC5CCCC5)ccc4[C@H]3CC[C@@]21C	0.631µM*	-8.3%	116.2	/	/
Cc1ccc(/C=C2\SC(=S)N(CCCC(=O)Nc3nccs3)C2=O)cc1	5.5%	-23.9%	?	?	6.4%
Cc1cc(N/N=C/c2ccccc2[N+](=O)[O-])nc(-n2nc(C)cc2C)n1	2.51µM*	?	-98.6*	?	?
CC(C)CNS(=O)(=O)c1cc(C(=O)OCC(=O)c2ccc3c(c2)OCCO3)c(Cl)cc1Cl	-18.1%	?	-2.7	?	?
O=C1C[C@H](S(=O)(=O)c2ccccc2)[C@@H](/C=C/c2ccccc2)N1Cc1ccccc1	/	/	-4.3	/	/
CCN(Cc1ccccc1)C(=O)Cn1c(=O)n(CCC(=O)N2CCCCC2)c(=O)c2sccc21	10.9%	15.4%	-7.3	3.7%[46.1 µM]	-10.7%[46.1 µM]
C=C(C)Cn1c(=O)c2c(nc3n2CCN3c2cccc(Cl)c2C)n(C)c1=O	?	22.4µM*	-33.7	4.1%	-11.4%
COc1cccc(/C=C2/CCC(CN(C)C)C2=O)c1 (stereo not given)	?	25.1µM*	-86.9*	11.2µM*	12.6µM*
Oc1ccccc1N1CCN(c2ncnc3scc(-c4ccccc4)c23)CC1	?	-19.0%	-21.9	?	-25.5%[46.1 µM]
CC(C)c1ccc(/C=C2\SC(=S)N(CCC(=O)NCCCn3ccnc3)C2=O)cc1	?	1.6%	-97.0*	?	?
CCCOc1ccc(-c2cn3ccccc3n2)cc1	?	-54.1%	-63.9*	/	/
Cn1c(=O)c2[nH]c(COc3ccc(C(C)(C)C)cc3)nc2n(C)c1=O	11.2µM*	20µM*	/	/	/
COc1cc2nc(N3CCCC(O)C3)c(CNCc3ccccc3F)cc2c(OC)c1OC (stereo not given)	/	-9.2%	/	/	/
N#Cc1nc(Nc2cccc(Cl)c2)c2ncn(C3CCCC3)c2n1	/	-57.1%	-87.0*	/	/
Cc1ccc(NC(=O)CCCN2C(=O)c3cccc4cccc(c34)C2=O)cc1	?	?	-73.4*	-19.9%	?
COc1ccc(N2C(=O)/C(=C/c3ccc([N+](=O)[O-])cc3)C=C2c2ccccc2)cc1	?	/	-101.0*	-17.5%	?
COc1cccc(CC(=O)Nc2ccc3nc(Nc4cccc(C(F)(F)F)c4)cc(C)c3c2)c1	/	?	-71.8*	/	-21.7%[46.1 µM]
O=C(NC1CCc2ccccc21)C1CCN(S(=O)(=O)c2ccc(Cl)cc2)CC1 (stereo not given)	3.2%	-15.9%	-27.1	27.0%	-22.6%
CC(C)(C)OC(=O)[C@H](Cc1ccccc1)NC(=O)c1nc[nH]c1C(=O)NCC(=O)OCc1ccccc1	4.7%	-10.0%	-60.8*	/	/
CCOC(=O)c1nn(-c2ccc(C)cc2)c(C)c1C(C)=O	-24.2%	7.6%	50.7	-6.0%[46.1 µM]	-7.4%
O=C1/C(=C/c2cccnc2)CCc2c1[nH]c1ccccc21	-29.0%	37.4%	-76.3*	?	-22.5%
NC(=O)C(c1ccc(Cl)cc1)c1ccc(Sc2ccc(Cl)cc2)nn1 (stereo not given)	?	?	-89.1*	?	?
SMILES	HCV inhibitor	FMDV antiviral	HCMV inh	MARV entry inh	Lassa entry inh
S=C(S)OC1CC2CC1C1CCCC21 (stereo not given)	45.6%	0.0%	-60.3*	?	-9.1%
COC(=O)c1cc(=O)n(-c2ccc(F)cc2)c(=Nc2ccc(F)cc2)s1	?	22.4µM*	64.4	?	-16.6%
CC12C=C(/C=C/c3ccc(Br)cc3)C(C)(C1)C(c1ccc(Br)cc1)CC2=O (stereo not given)	/	/	/	-25.8%[14.2 µM]	/
O=C(OCc1nc2ccccc2s1)c1cccs1	14.9%	11.2%	-61.8*	15.7%	4.9%
CC1CCN(S(=O)(=O)N2CCC(C(=O)NCc3cccnc3)CC2)CC1	3.8%	-23.5%	0.0	/	/
COc1ccc(OC)c(NC(=O)[C@H](CSCc2ccccc2)N2Cc3ccccc3C2=O)c1	/	-1.1%	-5.5	?	?
Cc1cc(C(=O)COC(=O)Cc2n[nH]c(=O)c3ccccc23)c(C)n1-c1ccc2c(c1)OCCO2	-26.7%	?	-77.1*	8.1%	-14.4%
CC(C)C[C@H](NC(=O)c1[nH]cnc1C(=O)N[C@@H](Cc1ccccc1)C(=O)OC(C)(C)C)C(=O)OC(C)(C)C	?	-12.8%	-88.5*	/	/
O=C(C1CC1)N1CCN(c2ccnc3cc(Cl)ccc23)CC1	5.9%	-13.5%	?	1.7%	0.9%
Cc1cc(N/N=C/c2cccc(Cl)c2)nc(-n2nc(C)cc2C)n1	17.8µM*	-8.6%	-86.8*	?	?
Cc1c(CCNC(=O)Cc2ccc(F)cc2)sc2nc(-c3ccc(F)cc3)nn12	/	-11.5%	-23.1	/	-0.6%[46.1 µM]
COc1ccc(Cl)cc1NS(=O)(=O)c1c(C)nc2scc(C)n2c1=O	/	-3.8%	2.1	5.3%[46.1 µM]	-2.5%[46.1 µM]
O=C(CCl)N1CCN(S(=O)(=O)c2ccc3c(c2)OCCCO3)CC1	?	25.1µM*	?	/	/
CN(C)c1ccc(Cl)c(NC(N)=S)c1	/	-22.6%	28.9	/	/
Fc1ccc(-c2nc3n(n2)Cc2ccccc2-3)cc1	?	-58.8%	149.9	?	12.6µM*
Cc1cc(OCc2cc(C(=O)NC(C)c3c(C)nn(C)c3C)no2)cc(C)c1Cl (stereo not given)	11.2µM*	-1.1%	?	/	/
CN(c1ccc(F)cc1)S(=O)(=O)c1ccc(Cl)c(C(=O)NCC(c2ccco2)N2CCCCC2)c1 (stereo not given)	?	?	-32.5	?	?
CCc1nc(C)cn1S(=O)(=O)c1ccc(Cl)c(Cl)c1OC	/	?	-74.9*	?	-18.5%[46.1 µM]
Oc1cccc(Nc2nc(-c3ccccc3)nc3ccccc23)c1	3.55µM*	?	?	?	?
N/C(=N\OC(=O)COc1ccccc1Cl)c1ccccn1	33.8%	-10.1%	-11.3	?	7.31µM*
COc1cccc(/C=C/C(=O)N2CCN(S(=O)(=O)c3ccccc3)CC2)c1	/	-20.9%	-1.3	/	/

High-throughput results (PubChem)
